Compounds without any hit were thinned out: in the full panel of roughly 83,000, 20% have a hit.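 Treatment: one concentration, 48 hours, 96-well format. Scoring: percent growth, with anything below 10 considered active.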 Unmarked numbers belong to inactive results. The source made the active and inactive calls.
Each molecule was assayed on HOP-62 NSCLC (assay: NCI-60 one-dose screen, 48 h (100 = growth as untreated, 0 = no growth, -100 = all killed)). Conditions: 10 µM unless noted.

| SMILES | growth |
| --- | --- |
| O=C(CSc1nnc(-c2ccc(Cl)cc2)n1-c1ccccc1)Nc1ccccc1Cl | 115% |
| CN(C)S(=O)(=O)c1ccc(-c2nc(C(Cl)Cl)nc3cc(-c4ccc(F)cc4)nn23)cc1 | 9.75% (active) |
| C1=CC(c2nn3c(-c4ccccc4)nnc3s2)=Cc2ccccc2O1 | 105% |
| COc1ccccc1N1CCN(C2=C(Cl)C(=O)c3ncccc3C2=O)CC1 | 93.4% |
| O=C(COc1ccc(/C=C2\C(=O)Nc3ccc(F)cc32)cc1)Nc1ccccc1 | 99.5% |

The molecules below were run on NCI-H460 lung in the same assay as above. Conditions: 10 µM unless noted.

| SMILES | growth |
| --- | --- |
| NC(=O)n1c(=O)n(-c2cccc(C(F)(F)F)c2)c(=O)c2cc(-c3ccc(F)cc3F)ccc21 | 4.55% (active) |
| Cn1c(SCC(=O)c2ccco2)nc2ccccc2c1=O | 101% |
| C=C(C)[C@@H]1CC[C@]2(C(=O)O)CC[C@]3(C)[C@H](CC[C@@H]4[C@@]5(C)C/C(=C/c6ccccn6)C(=O)C(C)(C)[C@@H]5CC[C@]43C)[C@@H]12 | 16.1% |
| CCc1cc2c(cc1Cl)nc1c(=O)[nH]c(=O)nc-1n2CCOCC(C)(C)C | 56.4% |
| O=C(Nc1ccc(N2CCOCC2)cc1)Nc1ccc2c(ccn2C(=O)c2cccc(F)c2)c1 | 38.8% |
| C#CCOc1cccc(-c2nc(N)nc(Nc3ccccc3SSc3ccccc3Nc3nc(N)nc(-c4cccc(OCC#C)c4)n3)n2)c1 | -15.7% (active) |
| CN1CCN(Cc2ccc(NC(=O)c3cncc(C#Cc4cnc5ccc(OCCCS(C)(=O)=O)nn45)c3)cc2C(F)(F)F)CC1 | -64.1% (active) |
| CNC(=O)c1cc(-n2ccc3cc(NC(=O)Nc4ccc(N5CCN(C)CC5)c(C(F)(F)F)c4)ccc32)ccn1 | 60% |
| Nc1cc(C(=O)N/N=C\c2ccc(OC(F)F)c(OC3CCCC3)c2)nn1CC(O)c1ccccc1 (stereo not given) | 105% |
| CNC(=O)Nc1ccc(Nc2cc(-c3ccc(-n4cccn4)cc3)[nH]n2)c(C)c1 | 97.3% |
| Cc1nc(/N=C(N)/N=C(\N)c2cccc(Br)c2)sc1C | 30.1% |
| Brc1cccc(-c2cc(-c3ccc4c(c3)OC=CO4)[nH]n2)c1 | 15.1% |
| Cc1ccc2c(n1)C(=O)C(Cl)=C(Nc1ccc(C)c(C)c1)C2=O | 46.4% |
| CN1CCN(Cc2ccc(NC(=O)c3cncc(C#Cc4cnc5ccc(N)nn45)c3)cc2C(F)(F)F)CC1 | 14.9% |
| O=C1[C@@H]2Cc3c([nH]c4ccccc34)[C@@H](c3ccc(Cl)cc3)N2C(=O)CN1C1CCN(Cc2ccccc2)CC1 | 20% |
| CN1CCN(c2ccc(C(=O)/C=C/c3cc(F)cc(C(F)(F)F)c3)cc2)CC1 | 80.2% |
| CCCc1cc2cc(-n3nc(CC)c4c3CC(C)(C)CC4=O)cc(NC3CCC(O)CC3)c2c(=O)[nH]1 (stereo not given) | -12.1% (active) |
| O=C1[C@@H]2Cc3c([nH]c4ccccc34)[C@H](c3ccc(Br)cc3)N2C(=O)CN1C1CCN(Cc2c(Cl)cccc2Cl)CC1 | 97.5% |
| CC1(C)CC[C@]2(C(=O)NCCCCCCN(CCCN)CCCN)CC[C@]3(C)C(=CC[C@@H]4[C@@]5(C)CC[C@H](O)C(C)(C)[C@@H]5CC[C@]43C)[C@@H]2C1 | 102% |
| N#Cc1c(-c2cccs2)cc(-c2cnccn2)nc1SCC(=O)N/N=C/c1ccccc1 | 17% |

| SMILES | growth |
| --- | --- |
| Cc1ccc(S(=O)(=O)NCCCNc2nccc(-c3[nH]c(-c4ccccc4)nc3-c3ccc(F)c(O)c3)n2)cc1 | 82.1% |
| COc1ccc2c(c1)c(-c1nc(N)nnc1-c1c[nH]c3ccccc13)cn2C | 14.2% |
| COC(=O)c1ccc(NC2=C(Cl)C(=O)c3nc(C)ccc3C2=O)cc1 | 92.3% |
| N#Cc1c(-c2cccs2)cc(-c2cnccn2)nc1SCC(=O)N/N=C/c1ccncc1 | 108% |
| Cc1ccc2c(n1)C(=O)C(Cl)=C(Nc1cccc(C(F)(F)F)c1)C2=O | 101% |
| C#CCN(C)CCCOc1ccc(NCc2ccc(/C=C/C(=O)NO)cc2)cc1Cl | 4.27% (active) |
| CC1=C(SCC(=O)OCCCCCC(C)C)C(=O)c2ccccc2C1=O | 102% |
| Cc1ccc2c(n1)C(=O)C(Cl)=C(Nc1ccc(C#N)cc1)C2=O | 100% |
| COc1cccc(N2CCN(C3=C(Cl)C(=O)c4ncccc4C3=O)CC2)c1 | 63% |
| Clc1ccc2[nH]cc(-c3cncn3CCc3ccc4c(c3)OCO4)c2c1 | 81.6% |
| CN1CCN(c2ccc(Nc3nc(NCCNS(=O)(=O)c4ccc5ccccc5c4)c4sccc4n3)cc2)CC1 | 74.3% |
| Cc1[nH]c(C(=O)Nc2ccc(C(=O)NCC3CCNCC3)cc2OC(C)C)c(Cl)c1Cl | 34.7% |
| Nc1ncc(-c2ccc3ncnc(NCc4ccccc4)c3c2)cn1 | 44.7% |
| O=C(NNc1nc2cc(F)cc(F)c2n2cccc12)c1cccnn1 | 6.92% (active) |
| CCCc1[nH]c(-c2cc(N)ccc2Cl)c2c1C(=O)CCCC2 | 102% |
| O=C(CSc1nnc(-c2ccc(Cl)cc2)n1-c1ccccc1)Nc1ccccc1Cl | 54.5% |
| CN(C)S(=O)(=O)c1ccc(-c2nc(C(Cl)Cl)nc3cc(-c4ccc(F)cc4)nn23)cc1 | 1.94% (active) |
| C1=CC(c2nn3c(-c4ccccc4)nnc3s2)=Cc2ccccc2O1 | 87.2% |
| COc1ccccc1N1CCN(C2=C(Cl)C(=O)c3ncccc3C2=O)CC1 | 75% |
| O=C(COc1ccc(/C=C2\C(=O)Nc3ccc(F)cc32)cc1)Nc1ccccc1 | 96.1% |
